Experimental data published in PubChem BioAssay.
A number with no mark means an inactive call.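 How the source made its calls: active means at least 20% inhibition of 6-phosphogluconate dehydrogenase activity; inactive means the rest.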

target: 6-phosphogluconate dehydrogenase, decarboxylating (Homo sapiens) (UniProt P52209); assay: inhibition of human phosphogluconate dehydrogenase – biochemical, recombinant enzyme, NADPH absorbance, primary screen (AID 1159550); details: recombinant 6PGD, NADPH absorbance 341 nm; at 10 µM; active compounds read high
Sequence (P52209 whole entry, looked up): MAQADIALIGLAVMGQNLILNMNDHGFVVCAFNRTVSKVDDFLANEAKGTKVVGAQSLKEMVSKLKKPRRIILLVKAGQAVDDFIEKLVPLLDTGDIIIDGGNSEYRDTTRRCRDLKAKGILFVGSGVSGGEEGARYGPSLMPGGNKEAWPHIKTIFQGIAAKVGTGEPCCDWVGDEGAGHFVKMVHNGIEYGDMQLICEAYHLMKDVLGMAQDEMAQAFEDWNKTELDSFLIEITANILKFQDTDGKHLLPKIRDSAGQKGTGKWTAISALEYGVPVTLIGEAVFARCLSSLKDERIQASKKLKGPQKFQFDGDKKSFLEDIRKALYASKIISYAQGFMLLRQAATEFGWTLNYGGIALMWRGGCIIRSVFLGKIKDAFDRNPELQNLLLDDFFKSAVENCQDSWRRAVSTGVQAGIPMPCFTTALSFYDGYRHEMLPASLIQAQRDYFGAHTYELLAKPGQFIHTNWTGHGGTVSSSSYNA

Row | SMILES | inhibition [%]
1 | CC(=O)[C@H]1CC[C@H]2[C@@H]3CC[C@H]4C[C@@H](O)CC[C@]4(C)[C@H]3CC[C@]12C | -19.3
2 | O=C(CC[N+](=O)[O-])OC[C@H]1O[C@@H](O)[C@H](OC(=O)CC[N+](=O)[O-])[C@@H](OC(=O)CC[N+](=O)[O-])[C@@H]1OC(=O)CC[N+](=O)[O-] | 0.279
3 | CN[C@@H](Cc1c[nH]c2ccccc12)C(=O)O | 8.96
